16 compounds from PubChem BioAssay (EPA / NIEHS) can be followed below.

Assay [1] can be described thus: ATG_CRE_CIS: Attagene CIS-FACTORIAL HepG2 Assay for human cAMP Responsive Element (CRE) binding protein 3 (AID 2282926). Particulars: HepG2 CRE cis-reporter, Attagene multiplexed mRNA; actives raise or lower the signal. An outline of the steps: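 Capillary electrophoresis of 6-FAM-labelled, HpaI-digested PCR products quantified reporter transcripts. These came from HepG2 transiently transfected with cis-element reporters and exposed to test chemicals for 24 hours, with DMSO defining baseline activity.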

Assay [2] deals with CCAAT/enhancer-binding protein beta (Homo sapiens) (UniProt P17676). Description: ATG_C_EBP_CIS: Attagene CIS-FACTORIAL HepG2 Assay for human CCAAT/Enhancer Binding Protein (C/EBP) beta (AID 2282927). Particulars: HepG2 Attagene cis-factorial transcription factor reporter; actives raise or lower the signal. An outline of the steps: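 RT-PCR/capillary electrophoresis fluorescence of reporter mRNA, 24 h post-dose, in HepG2 cells carrying transfected cis-promoter reporter units. Bidirectional curve fitting against DMSO baseline captures gain or loss of signal.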

Assay [3] in a line: ATG_CMV_CIS: Attagene CIS-FACTORIAL HepG2 Assay for human CMV (Internal Marker) (AID 2282928).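 Note: endpoint acts as a background internal control marker rather than a target.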 Particulars: HepG2 CMV promoter reporter, transcription factor profiling; actives raise or lower the signal. An outline of the steps:
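Fluorescence intensity of RT-PCR-derived reporter fragments, resolved by capillary electrophoresis, gives the signal. HepG2 liver cells bearing transfected cis-element reporters were treated 24 h; activity in either direction was fit relative to DMSO-treated controls.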

Assay [4] has as its target Aryl hydrocarbon receptor (Homo sapiens) (UniProt P35869). Description: ATG_Ahr_CIS: Attagene CIS-FACTORIAL HepG2 Assay for human Aryl Hydrocarbon Receptor (Ahr) (AID 2282930). Particulars: HepG2 AhR cis-factorial reporter transcription; actives raise or lower the signal. An outline of the steps: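 HepG2 cells transiently transfected with cis-element-driven multiplexed reporter transcription units; endogenous transcription factor activity measured as reporter mRNA 24 h after dosing. RT-PCR, 6-FAM labelling, HpaI digestion, capillary electrophoresis; bidirectional fitting versus DMSO baseline.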

Assay [5] can be described thus: ATG_AP_1_CIS: Attagene CIS-FACTORIAL HepG2 Assay for human Activator Protein 1 (AP-1) (AID 2282931). The conditions noted are these: HepG2 Attagene cis-factorial AP-1 reporter mRNA; actives raise or lower the signal. An outline of the steps:
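Bidirectional concentration-response fitting against DMSO controls. Underlying signal: reporter mRNA from cis-promoter constructs in transiently transfected HepG2, measured after 24 h by RT-PCR and capillary electrophoresis.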

The nature of assay [6]: ATG_AP_2_CIS: Attagene CIS-FACTORIAL HepG2 Assay for human Activator Protein 2 (AP-2) (AID 2282932). Particulars: HepG2 AP-2 cis-reporter, Attagene transcription factor profiling; actives raise or lower the signal. An outline of the steps:
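Cells (HepG2) transfected with promoter-driven reporter constructs, treated 24 h. Total RNA reverse-transcribed, reporter cDNA PCR-amplified, FAM-labelled by primer extension, digested, resolved by capillary electrophoresis. Activity fitted both directions versus DMSO.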

The nature of assay [7]: ATG_BRE_CIS: Attagene CIS-FACTORIAL HepG2 Assay for human Bone Morphogenetic Protein (BMP) Response Element (BRE) (AID 2282933). The conditions noted are these: HepG2 BMP response element reporter, Attagene transcription factor profiling; actives raise or lower the signal. In short, it runs like this:
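Endogenous transcription factor activity at a BMP response element was monitored in transfected HepG2 cells 24 h after dosing. Fluorescent RT-PCR products were resolved by capillary electrophoresis, and activity was fitted in both directions versus DMSO.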

Assay [8] has as its target Transcription factor E2F1 (Homo sapiens) (UniProt Q01094). Description: ATG_E2F_CIS: Attagene CIS-FACTORIAL HepG2 Assay for human E2F Transcription Factor 1 (AID 2282935). The conditions noted are these: HepG2 Attagene cis-reporter, E2F reporter RNA transcripts; actives raise or lower the signal. An outline of the steps:
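First, HepG2 cells were transfected with reporter transcription units. Next, they were dosed for 24 h. Then RNA was isolated, converted to cDNA, PCR-amplified, FAM-labeled, HpaI-digested and analyzed by capillary electrophoresis.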

Assay [9] addresses Retinoic acid receptor alpha (Homo sapiens) (UniProt P10276). Description: ATG_DR5_RAR_CIS: Attagene CIS-FACTORIAL HepG2 Assay for human Retinoic Acid Receptor Alpha (RARE), DR5 submotif (AID 2282934). Particulars: HepG2 Attagene cis-factorial RARE DR5 reporter, mRNA; actives raise or lower the signal. An outline of the steps:
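HepG2 cells transiently transfected with multiplexed reporter units under cis (DR5 RARE) promoters, so endogenous transcription factor activity is measured. After 24 h compound exposure, reporter mRNA is quantified by RT-PCR with fluorescent labelling and capillary electrophoresis; bidirectional fitting versus DMSO.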

The source made the active and inactive calls. Rule for the calls: active = hit-call score of the fitted dose curve at least 0.9, where 1 is the maximum; inactive = score below 0.9.

Sequence of Aryl hydrocarbon receptor (Homo sapiens) (P35869 whole entry, looked up): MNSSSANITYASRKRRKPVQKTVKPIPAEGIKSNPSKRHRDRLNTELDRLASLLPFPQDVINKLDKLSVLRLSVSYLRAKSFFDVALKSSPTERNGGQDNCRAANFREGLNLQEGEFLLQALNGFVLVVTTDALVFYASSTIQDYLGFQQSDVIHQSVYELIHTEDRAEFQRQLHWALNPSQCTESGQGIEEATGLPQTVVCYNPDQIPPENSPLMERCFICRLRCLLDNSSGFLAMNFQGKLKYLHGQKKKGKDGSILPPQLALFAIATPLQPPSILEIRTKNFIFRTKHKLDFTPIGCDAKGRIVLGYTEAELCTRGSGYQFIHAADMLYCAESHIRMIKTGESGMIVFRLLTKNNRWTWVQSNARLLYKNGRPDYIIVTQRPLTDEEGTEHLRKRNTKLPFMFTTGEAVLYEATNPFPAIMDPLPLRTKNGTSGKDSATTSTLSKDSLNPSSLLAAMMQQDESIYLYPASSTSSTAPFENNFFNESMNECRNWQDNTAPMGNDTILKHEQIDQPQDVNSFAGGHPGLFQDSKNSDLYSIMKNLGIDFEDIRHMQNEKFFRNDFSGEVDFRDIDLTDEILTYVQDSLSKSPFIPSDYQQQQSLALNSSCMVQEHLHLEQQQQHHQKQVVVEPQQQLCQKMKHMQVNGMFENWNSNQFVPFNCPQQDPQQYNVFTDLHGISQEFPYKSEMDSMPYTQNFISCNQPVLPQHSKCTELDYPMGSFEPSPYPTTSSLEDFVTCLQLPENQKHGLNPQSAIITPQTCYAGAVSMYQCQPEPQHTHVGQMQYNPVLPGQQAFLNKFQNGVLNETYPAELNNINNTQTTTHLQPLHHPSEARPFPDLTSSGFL
Sequence of CCAAT/enhancer-binding protein beta (Homo sapiens) (P17676 whole entry, looked up): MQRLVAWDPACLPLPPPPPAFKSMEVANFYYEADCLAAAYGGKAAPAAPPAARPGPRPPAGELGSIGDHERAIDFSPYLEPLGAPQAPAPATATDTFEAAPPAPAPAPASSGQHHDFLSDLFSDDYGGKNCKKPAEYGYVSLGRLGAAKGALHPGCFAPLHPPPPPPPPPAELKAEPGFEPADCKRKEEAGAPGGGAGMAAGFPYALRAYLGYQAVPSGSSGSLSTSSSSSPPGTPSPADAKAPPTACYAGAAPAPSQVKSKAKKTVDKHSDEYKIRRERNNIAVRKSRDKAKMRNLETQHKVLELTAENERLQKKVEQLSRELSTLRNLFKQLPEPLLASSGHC
Sequence of Transcription factor E2F1 (Homo sapiens) (Q01094 whole entry, looked up): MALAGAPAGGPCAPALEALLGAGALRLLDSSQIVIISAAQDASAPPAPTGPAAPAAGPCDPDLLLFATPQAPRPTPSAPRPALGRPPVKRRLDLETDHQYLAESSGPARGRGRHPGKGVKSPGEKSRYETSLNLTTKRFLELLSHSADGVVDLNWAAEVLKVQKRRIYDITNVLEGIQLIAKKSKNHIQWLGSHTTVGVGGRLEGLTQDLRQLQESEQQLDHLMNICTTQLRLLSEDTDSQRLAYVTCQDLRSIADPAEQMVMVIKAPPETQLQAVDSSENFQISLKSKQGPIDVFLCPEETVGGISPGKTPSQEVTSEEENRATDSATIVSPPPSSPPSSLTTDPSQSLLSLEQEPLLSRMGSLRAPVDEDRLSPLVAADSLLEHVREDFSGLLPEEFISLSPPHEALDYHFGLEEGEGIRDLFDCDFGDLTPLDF
Sequence of Retinoic acid receptor alpha (Homo sapiens) (P10276 whole entry, looked up): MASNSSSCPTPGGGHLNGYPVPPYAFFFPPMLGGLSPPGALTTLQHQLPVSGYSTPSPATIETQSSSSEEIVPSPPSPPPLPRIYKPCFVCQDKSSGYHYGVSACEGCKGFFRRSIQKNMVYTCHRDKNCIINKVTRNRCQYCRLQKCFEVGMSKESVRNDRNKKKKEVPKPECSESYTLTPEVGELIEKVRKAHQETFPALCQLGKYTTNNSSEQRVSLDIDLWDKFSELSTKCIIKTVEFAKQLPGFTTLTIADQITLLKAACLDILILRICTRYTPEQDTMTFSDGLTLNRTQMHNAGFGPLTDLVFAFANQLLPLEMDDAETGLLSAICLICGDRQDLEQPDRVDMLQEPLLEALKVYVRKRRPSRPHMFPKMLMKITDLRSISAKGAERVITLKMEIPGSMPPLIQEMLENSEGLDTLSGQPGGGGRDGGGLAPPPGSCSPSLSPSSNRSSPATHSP

As for `Cc1ccc(Nc2ccc(O)c3c2C(=O)c2ccccc2C3=O)cc1`, the call in assay [1], in assay [2], in assay [3], in [4], in [5] and in assay [6] was inactive. For the same compound, the compound was classed as inactive in [7] and in assay [8].
Take `OCc1cccnc1`: the call in [1], in assay [2], in [3], in assay [4], in assay [5] and in assay [6] was inactive. The result in [7] and in assay [8] was inactive.
Take `NCCNCCN`: the result in assay [1], in assay [2], in assay [3], in [4], in assay [5] and in [6] was inactive. Besides, the outcome in [7] and in assay [8] was inactive.
As for `CSc1nnc(C(C)(C)C)c(=O)[nH]1`, the outcome in assay [1], in assay [2], in assay [3], in assay [4], in [5] and in assay [6] was inactive. In addition, the compound was classed as inactive in assay [7] and in assay [8].
In the case of `C=C[C@@H](C)CCC=C(C)C`, the result in assay [1], in [2], in assay [3], in assay [4], in [5] and in [7] was inactive. Besides, the result in assay [9] and in assay [8] was inactive.
Take `Cc1ccc2n[nH]nc2c1`: the compound was called inactive in [1], in [2], in assay [3], in assay [5], in [6] and in assay [7]. For the same compound, the compound was classed as inactive in assay [8]. Moreover, the AC50 in assay [4] was 16.3 µM (active).
As to `CCCCCCCCCCCCCCCC(=O)OC[C@H](O)[C@H]1OC(=O)C(O)=C1O`, the half-maximal activity concentration (AC50) in [1] was 29.3 µM (active); in assay [2], 67.7 µM (active); in [4], 78 µM (active); in assay [7], 9.68 µM (active). Moreover, the call in assay [3], in [5], in assay [6] and in assay [8] was inactive.
In the case of `O=C(O)c1cccc(C(F)(F)F)c1`, the result in [1], in assay [2], in assay [3], in [4], in assay [5] and in [6] was inactive. Also, the compound was classed as inactive in assay [7] and in assay [8].
For the compound `CCCCC/C=C/C=C/C=O`, the call in assay [1], in assay [2], in [3], in assay [4], in [5] and in assay [6] was inactive. The result in assay [7] and in assay [8] was inactive.
For the compound `O=C(O)Cc1cccc2ccccc12`, the call in [1], in [2], in assay [3], in assay [4], in [5] and in assay [6] was inactive. Besides, the compound was called inactive in assay [7] and in [8].
For `COc1cc(C)cc(O)c1`, the result in assay [1], in assay [2], in [3], in assay [4], in assay [5] and in assay [6] was inactive. Besides, the result in assay [7] and in [8] was inactive.
For the compound `O=C=NC1CCC(CC2CCC(N=C=O)CC2)CC1` (configuration not stated), the AC50 in assay [1] was 28.4 µM (active); in [2], 65.1 µM (active); in assay [3], 64.8 µM (active); in [4] it was 83.7 µM (active); in assay [7], 41.7 µM (active). Further, the outcome in assay [5], in assay [6] and in assay [8] was inactive.
As for `CC1CCC(C(C)(C)O)CC1` (configuration not stated), the result in [1], in [2], in assay [3], in assay [4], in [5] and in assay [7] was inactive. Also, in [8], the call was inactive.
For `CC1(C)[C@H](C(=O)OCc2cccc(Oc3ccccc3)c2)[C@@H]1C=C(Cl)Cl`, the compound was classed as inactive in assay [1], in assay [2], in assay [3], in assay [4], in assay [5] and in assay [6]. Moreover, the compound was called inactive in [7] and in [8].
For the compound `CCCCC(CC)COC(=O)/C=C\C(=O)OCC(CC)CCCC` (configuration not stated), the AC50 in [1] is 45 µM (active); in [2], 56.9 µM (active); in [5] it was 52.7 µM (active); in assay [8] it was 100 µM (active). Moreover, the call in assay [3], in assay [4], in assay [6] and in [7] was inactive.
On to `O=C1c2ccccc2C(=O)N1SC1CCCCC1`, for which the result in [1], in assay [2], in assay [3] and in assay [8] was inactive. In addition, the AC50 was 26.9 µM (active) in assay [4], 84.5 µM (active) in assay [5], 129 µM (active) in [6] and 75.1 µM (active) in assay [7].
